A selection: hits, their analogues and other compounds. The true share with any hit is near 5.8%.
VP16 counter – inhibits Gal4-VP16 luciferase reporter, ROR gamma counter-screen; 310,000 compounds, 3.5% hits; AID 2546; Potency, µM (highest dose often 53.6 µM), usual class: inhibitors; Drosophila S2 Gal4-VP16 UAS-luciferase, luminescence, 20 h;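 further: Gal4-VP16 expression switched on by copper sulfate through the metallothionein promoter; nearly all actives have a fitted effect of over 50% in size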
TRPV1 PAM – enhances activation of the human vanilloid receptor TRPV1; Q8NER1; TRPV1-expressing cells, Fluo-8 calcium influx, capsaicin EC20 potentiation; potentiation, % at 8.33 µM; 320,000 compounds, 0.02% hits; in the data active means potentiation above about 80%; inconclusive means between about 30% and that limit
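Cells expressing TRPV1 were dye-loaded with Fluo-8 and read kinetically: 10 s baseline, 3 min after compound (agonist portion), then 2 min after EC20 capsaicin (allosteric enhancer portion). Calcium-bound dye fluorescence at 480/520 nm.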
RORgamma inh – inhibitors of mouse ROR gamma transcriptional activity | Potency, µM (series often up to 53.6 µM), most hits filed as inhibitors | 310,000 compounds, 5.4% hits | Drosophila S2 Gal4-RORgamma UAS-luciferase reporter, 20 h | AID 2551; further: nearly all actives have a fitted effect of over 60% in size
Target sequence (P51450 whole entry, looked up, the tested form may be a part): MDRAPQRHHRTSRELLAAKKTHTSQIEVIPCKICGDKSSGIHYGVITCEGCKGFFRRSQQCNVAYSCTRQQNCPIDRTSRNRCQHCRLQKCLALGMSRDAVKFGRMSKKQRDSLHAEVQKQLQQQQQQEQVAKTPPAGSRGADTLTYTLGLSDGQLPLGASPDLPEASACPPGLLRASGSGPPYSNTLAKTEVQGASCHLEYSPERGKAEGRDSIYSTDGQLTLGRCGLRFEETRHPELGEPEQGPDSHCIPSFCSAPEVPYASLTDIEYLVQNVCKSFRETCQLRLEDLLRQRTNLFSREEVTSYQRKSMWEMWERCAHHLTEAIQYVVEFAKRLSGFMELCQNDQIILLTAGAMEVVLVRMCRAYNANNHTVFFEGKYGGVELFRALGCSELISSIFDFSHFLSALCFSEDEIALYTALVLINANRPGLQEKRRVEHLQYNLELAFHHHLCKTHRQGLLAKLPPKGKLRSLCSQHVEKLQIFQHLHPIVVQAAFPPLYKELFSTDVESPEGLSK
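A Gal4/UAS one-hybrid system in insect cells: metallothionein-promoter Gal4–ROR gamma fusion plus Photinus luciferase reporter. Copper sulfate 700 uM final, 20 hr ambient incubation, luminescent detection after 10 min with reagent.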
TRPV1 agonist – agonists of human vanilloid receptor 1 (TRPV1); Q8NER1; TRPV1-expressing cells, Fluo-8 calcium influx, agonist mode; activation, % at 8.33 µM; 320,000 compounds, 0.19% hits; AID 540275; in the data active means activation above about 80%; inconclusive means between about 30% and that limit
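Cells expressing TRPV1 were dye-loaded with Fluo-8 and read kinetically: 10 s baseline, 3 min after compound (agonist portion), then 2 min after EC20 capsaicin (allosteric enhancer portion). Calcium-bound dye fluorescence at 480/520 nm.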
uPA generation – cell surface uPA generation inhibition | cell surface uPA generation assay, qHTS | 330,000 compounds, 0.31% hits | AID 540303 | Potency, µM (highest dose often 38.3 µM), usual class: inhibitors; active means well fitted inhibition curve with a large enough effect; inconclusive means small, poorly fitted or top-dose-only effect; inactive means no such curve, though single readings can be large or run the other way; tested in mouse RAW 264.7 cells; further: nearly all actives have a fitted effect of over 55% in size
A number is an active result; n = inactive; u = inconclusive; x = not tested or not shown; [ ] = remark or other dose. Unless noted, the call rests on the fitted dose curve; in most records, active means well fitted curve in the direction sought with a large enough effect; inconclusive means small, poorly fitted or top-dose-only effect, or another doubt; inactive means no such curve, though single readings can be large; an effect the other way counts as inactive or inconclusive.

SMILES	VP16 counter	TRPV1 PAM	RORgamma inh	TRPV1 agonist	uPA generation
O=c1oc2c(O)cccc2cc1-c1nc2ccccc2[nH]1	u	n	u	85	n
CSCCC(NS(=O)(=O)c1ccc(Cl)cc1)C(=O)OCC(=O)c1c(C)[nH]c2ccccc12 (stereo unspecified)	16µM	n	u	n	n
S=c1[nH]nc(COc2ccccc2)n1/N=C/c1cccs1	7.1µM	n	u	n	n
O=C(NC(=S)NNC(=O)c1ccccc1O)c1ccccc1	n	n	11.2µM	n	n
CCNC(=S)/N=C(/Nc1ccccc1)Nc1nc(C)cc(C)n1	3.2µM	n	0.79µM	n	n
COc1ccc(-c2cccc(C3C4C=CCCC4(C)C(=O)N3Cc3ccccc3)c2)cc1 (stereo unspecified)	n	x	n	x	x
CC12CCC(=O)N1C(C(=O)NCCc1ccccc1)CS2 (stereo unspecified)	16µM	n	7.9µM	n	n
O=C(Cn1ncc(Cl)c(Cl)c1=O)N1CCN(Cc2ccccc2)CC1	n	n	u	n	11.2µM
CC(=O)c1sc(N/N=C2\CC3CC2C(C)C3(C)C)nc1C (stereo unspecified)	u	n	7.1µM	n	n
O=P1(O)Oc2c(c(-c3ccccc3)cc3ccc4ccccc4c23)-c2c(-c3ccccc3)cc3ccc4ccccc4c3c2O1	n	x	n	x	x
Fc1ccccc1NC(=S)NC1CCCC1	u	n	11.2µM	n	n
Cc1cccc(C=Nc2ccc3c4c(cccc24)CC3)c1O	n	n	n	n	n
COc1cc(NC(=O)c2cccc(F)c2)cc(OC)c1OC	n	n	n	n	n
O=C(CN1CCN(S(=O)(=O)c2ccc(Br)cc2)CC1)N/N=C/c1ccc(Br)s1	8.91µM	n	6.31µM	n	n
COC(=O)c1ccc2c(=O)n(-c3ccccc3F)c(=S)[nH]c2c1	5.6µM	n	3.2µM	n	n
CCNC(=S)NNC(=O)c1c(Cl)c(C)nn1C	u	n	6.3µM	n	n
Cc1ccc2[nH]c3c(=O)n4c(nc3c2c1)SCC4	n	n	n	n	n
c1ccc(-c2nnc(SCc3nc4ccccc4[nH]3)n2Cc2ccco2)cc1	u	n	11µM	u	x
C=C1C(=O)[C@@]23[C@H](O)C[C@@H]4C(C)(C)CC[C@H](O)[C@]4(C)[C@@H]2C[C@H](O)[C@@H]1[C@H]3O	3.2µM	n	2.5µM	n	n
CC1=Nc2ccc3ccccc3c2C1(C)C	n	n	7.94µM	n	n
O=C1COc2ccc(S(=O)(=O)N3CCCC3)cc2N1	n	n	n	n	n
Cc1ccc(C)c(NS(=O)(=O)c2csc(C(N)=O)c2)c1	n	n	u	n	n
CCNC(=O)COC(=O)c1csc2c1CCCC2	u	n	n	u	n
Fc1ccccc1NC(=S)NCCc1ccccc1	u	n	6.3µM	u	n
CCOC(=O)N1CCC(Nc2c([N+](=O)[O-])cc(C(=O)O)cc2[N+](=O)[O-])CC1	n	n	n	n	n
SMILES	VP16 counter	TRPV1 PAM	RORgamma inh	TRPV1 agonist	uPA generation
Cc1cccc(-c2n[nH]c(=S)n2C)c1	u	n	u	n	n
S=C(NCCSCc1ccccc1Cl)Nc1ccccc1	3.98µM	n	2.82µM	u	n
N#Cc1ccc(NC(=O)CCc2ccc(S(=O)(=O)N3CCOCC3)cc2)cc1	n	n	n	102	n
CC1=NN(C(=O)c2ccoc2C)C(O)(C(F)(F)F)C1 (stereo unspecified)	10µM	n	3.5µM	n	n
Cc1cc(C(=O)Nc2ccccn2)cs1	u	n	11µM	n	x
COc1cc(C(=O)Oc2ccccc2/C=N/NC(=O)c2ccc(C)c(Cl)c2)cc(OC)c1OC	u	n	5µM	n	n
O=C(CSc1cccc2cccnc12)Nc1ccc(S(=O)(=O)N2CCOCC2)cc1	u	n	5.6µM	n	n
COc1ccc(-c2oc3ccccc3c(=O)c2OCC(=O)O)cc1	n	n	n	n	n
Cn1nc([N+](=O)[O-])nc1S(C)(=O)=O	u	n	5µM	n	n
Cc1ccc2nsnc2c1S(=O)(=O)Nc1cccc2nsnc12	n	n	u	n	n
CN1CCN(c2ncc3ncc(=O)n(Cc4cccs4)c3n2)CC1	n	x	n	x	x
COc1cc2c(cc1OC)C(C)N(C(=S)Nc1ccccc1)CC2 (stereo unspecified)	n	n	u	n	n
CSCC[C@H](NC(=O)[C@H](CC(C)C)NC(=O)CNC(=O)[C@H](Cc1ccc(O)cc1)NC(=O)[C@H](Cc1ccccc1)NC(=O)[C@H](CCC(N)=O)NC(=O)[C@H](CCC(N)=O)NC(=O)[C@@H]1CCCN1C(=O)[C@H](CCCCN)NC(=O)[C@@H]1CCCN1C(=O)[C@@H](N)CCCN=C(N)N)C(N)=O	n	x	n	x	x
Cc1ccc(NC(=O)c2cc(N3C(=O)CCC3=O)ccc2N2CCOCC2)cc1	n	n	n	n	x
Cc1ccccc1-n1c(SCc2csc(Nc3ccccc3)n2)nnc1-c1cccnc1	u	n	u	n	n
